The target of experiment [1] is ATP-dependent 6-phosphofructokinase (Trypanosoma brucei brucei) (UniProt O15648). As to the kind of experiment: qHTS Assay to Find Inhibitors of T. brucei phosphofructokinase: hit validation (AID 492961).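 Note: luminescence reports ADP formed as PFK phosphorylates fructose-6-phosphate with ATP; % is set by controls: 0 for no effect and ±100 for the full control effect.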 In short, it runs like this: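 In this biochemical qHTS validation, titrated compounds were tested against 1.25 nM PFK with 0.1 mM ATP and 0.5 mM F6P. Percent activity came from controls lacking or containing enzyme.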
Chain of ATP-dependent 6-phosphofructokinase (Trypanosoma brucei brucei) (O15648 whole entry, looked up): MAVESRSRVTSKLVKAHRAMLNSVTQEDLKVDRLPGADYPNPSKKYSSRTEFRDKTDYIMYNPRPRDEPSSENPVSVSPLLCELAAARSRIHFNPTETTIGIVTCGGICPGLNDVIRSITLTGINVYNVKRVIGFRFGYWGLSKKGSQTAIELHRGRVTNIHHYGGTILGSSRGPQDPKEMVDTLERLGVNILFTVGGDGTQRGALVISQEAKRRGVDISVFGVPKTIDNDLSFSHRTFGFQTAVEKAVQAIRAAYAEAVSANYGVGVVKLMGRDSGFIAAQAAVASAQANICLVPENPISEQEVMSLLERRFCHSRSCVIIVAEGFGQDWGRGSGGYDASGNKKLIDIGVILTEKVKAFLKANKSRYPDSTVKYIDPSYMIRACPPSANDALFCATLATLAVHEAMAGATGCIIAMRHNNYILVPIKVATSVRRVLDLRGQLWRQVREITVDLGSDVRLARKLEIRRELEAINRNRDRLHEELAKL
In general terms: In qHTS, concentration-response curves come from the screen itself.

For experiment [2], the system named is 7G8. Put plainly: qHTS profiling for inhibitors of Plasmodium falciparum proliferation (AID 504749).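 For activity, negative = inhibition: 0% = DMSO vehicle and full inhibition = artemisinin control.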 Note: nearly all actives have a fitted effect of over 60% in size. Note: potency is the fitted concentration of half-maximal effect. The following applies: P. falciparum in erythrocytes, SYBR Green DNA, 72 h; series mostly up to 28.7 µM. An outline of the steps:
(§1)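 In a 72 h erythrocytic culture (37 C, humidified, 5% CO2) at 2.5% hematocrit and 0.3% starting parasitemia, compounds were tested; SYBR Green I in detergent lysis buffer stained parasite DNA overnight.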

The subject of experiment [3] is ATS189. Described as above. The following applies: P. falciparum in erythrocytes, SYBR Green DNA, 72 h; series mostly up to 28.7 µM. An outline of the steps: as §1
Experiment [4] concerns CP192. Described as above. To be noted: P. falciparum in erythrocytes, SYBR Green DNA, 72 h; series mostly up to 28.7 µM. An outline of the steps:
as §1

Experiment [5] has as its system CP262. The experiment is described as above. The following applies: P. falciparum in erythrocytes, SYBR Green DNA, 72 h; series mostly up to 28.7 µM. In short, it runs like this: as §1
In experiment [6] the test system is CP335. The description is as above. The following applies: P. falciparum in erythrocytes, SYBR Green DNA, 72 h; series mostly up to 28.7 µM. In short, it runs like this:
as §1

Experiment [7] concerns Dd2. The description is as above. To be noted: P. falciparum in erythrocytes, SYBR Green DNA, 72 h; series mostly up to 28.7 µM. In short, it runs like this: as §1
Experiment [8] concerns ECU. The description is as above. The following applies: P. falciparum in erythrocytes, SYBR Green DNA, 72 h; series mostly up to 28.7 µM. An outline of the steps: as §1
In experiment [9] the test system is FAB9. The experiment is described as above. The following applies: P. falciparum in erythrocytes, SYBR Green DNA, 72 h; series mostly up to 28.7 µM. In short, it runs like this:
as §1

The test system of experiment [10] is ICS. The description is as above. To be noted: P. falciparum in erythrocytes, SYBR Green DNA, 72 h; series mostly up to 28.7 µM. An outline of the steps:
as §1

For experiment [11], the system named is JCK. The description is as above. To be noted: P. falciparum in erythrocytes, SYBR Green DNA, 72 h; series mostly up to 28.7 µM. An outline of the steps: as §1
Experiment [12] relates to P93_24. The experiment is described as above. To be noted: P. falciparum in erythrocytes, SYBR Green DNA, 72 h; series mostly up to 28.7 µM. In short, it runs like this:
as §1

For experiment [13], the system named is PC15. The experiment is described as above. The following applies: P. falciparum in erythrocytes, SYBR Green DNA, 72 h; series mostly up to 28.7 µM. An outline of the steps:
as §1

The subject of experiment [14] is PC49. The experiment is described as above. The following applies: P. falciparum in erythrocytes, SYBR Green DNA, 72 h; series mostly up to 28.7 µM. In short, it runs like this:
as §1

The test system of experiment [15] is SC27B. The description is as above. To be noted: P. falciparum in erythrocytes, SYBR Green DNA, 72 h; series mostly up to 28.7 µM. An outline of the steps:
as §1

The test system of experiment [16] is TAB109. Described as above. The following applies: P. falciparum in erythrocytes, SYBR Green DNA, 72 h; series mostly up to 28.7 µM. In short, it runs like this: as §1
Experiment [17] deals with TAB165. The experiment is described as above. To be noted: P. falciparum in erythrocytes, SYBR Green DNA, 72 h; series mostly up to 28.7 µM. An outline of the steps:
as §1

Experiment [18] deals with W2. Described as above. To be noted: P. falciparum in erythrocytes, SYBR Green DNA, 72 h; series mostly up to 28.7 µM. An outline of the steps: as §1
Experiment in experiment [19]: as above
The following applies: P. falciparum in erythrocytes, SYBR Green DNA, 72 h. An outline of the steps: as §1

The target in experiment [20] is Androgen receptor (Homo sapiens) (UniProt P10275). As to the kind of experiment: qHTS assay for small molecule agonists of androgen receptor signaling (AID 588515; active = well fitted curve in the direction sought with a large enough effect in the signal ratio, with a control signal flat; the % refers to the signal ratio; note: % is set by controls: 0 for no effect and ±100 for the full control effect). The following applies: AR-UAS-bla HEK293, beta-lactamase ratio, agonist 16 h; active compounds read high. In short, it runs like this:
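Stimulation of an AR-responsive β-lactamase reporter in GripTite HEK293 cells was measured after 16 h compound exposure at 37 °C, via CCF4 fluorescence after 2 h RT. EC50 from Hill fits, normalized to R1881 at 30 nM.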

[21] abbreviates: at 28.7 µM (top of the series), parasite line A.
Where [22] appears, read: at 28.7 µM (top of the series), parasite line B.

Where “and” joins values, the source holds several entries; their conditions need not be identical. Equal values may be shown once. Records with an inconclusive call do not appear. Values without a mark were called inactive. Calls of active or inactive are those of the source. Unless noted, calls come from the whole dose curve; as a rule, active = well fitted curve in the direction sought with a large enough effect; inconclusive = small, poorly fitted or top-dose-only effect, or another doubt; inactive = no such curve, though single readings can be large; an effect the other way counts as inactive or inconclusive.

Chain of Androgen receptor (Homo sapiens) (P10275 whole entry, looked up): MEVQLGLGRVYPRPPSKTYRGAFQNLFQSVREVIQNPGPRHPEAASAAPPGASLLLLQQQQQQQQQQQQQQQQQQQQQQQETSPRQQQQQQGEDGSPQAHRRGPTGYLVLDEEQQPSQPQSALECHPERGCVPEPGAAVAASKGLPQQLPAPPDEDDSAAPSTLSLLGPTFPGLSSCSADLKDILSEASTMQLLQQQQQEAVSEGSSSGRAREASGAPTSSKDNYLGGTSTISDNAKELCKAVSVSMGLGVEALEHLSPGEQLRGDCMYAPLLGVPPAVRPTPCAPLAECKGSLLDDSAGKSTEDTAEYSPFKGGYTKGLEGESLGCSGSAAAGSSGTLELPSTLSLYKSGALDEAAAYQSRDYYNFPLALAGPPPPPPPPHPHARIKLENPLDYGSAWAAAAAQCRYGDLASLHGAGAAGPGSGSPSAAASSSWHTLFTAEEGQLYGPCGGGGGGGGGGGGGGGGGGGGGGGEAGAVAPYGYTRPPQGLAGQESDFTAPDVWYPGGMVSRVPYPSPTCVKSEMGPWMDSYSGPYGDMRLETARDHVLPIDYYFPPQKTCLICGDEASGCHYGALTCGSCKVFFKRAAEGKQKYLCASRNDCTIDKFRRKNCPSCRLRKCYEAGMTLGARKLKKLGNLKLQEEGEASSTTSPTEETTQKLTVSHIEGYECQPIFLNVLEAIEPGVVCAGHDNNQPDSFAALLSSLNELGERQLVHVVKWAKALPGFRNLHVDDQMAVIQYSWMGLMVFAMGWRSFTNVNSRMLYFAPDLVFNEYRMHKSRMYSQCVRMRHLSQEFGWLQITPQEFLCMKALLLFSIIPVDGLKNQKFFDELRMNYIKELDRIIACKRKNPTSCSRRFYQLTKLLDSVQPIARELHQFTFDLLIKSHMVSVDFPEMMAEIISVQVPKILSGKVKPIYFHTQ

On to `C=C(NC(=O)C(=C)NC(=O)c1csc(C2=N[C@@H]3c4csc(n4)[C@@H]4NC(=O)c5csc(n5)[C@@H]([C@](C)(O)[C@H](C)O)NC(=O)[C@@H]5CSC(=N5)/C(=C/C)NC(=O)[C@@H]([C@H](C)O)NC(=O)c5csc(n5)[C@]3(CC2)NC(=O)[C@@H](C)NC(=O)C(=C)NC(=O)[C@@H](C)NC(=O)[C@@H]([C@@H](C)CC)N[C@H]2C=Cc3c([C@H](C)O)cc(nc3[C@@H]2O)C(=O)O[C@H]4C)n1)C(N)=O`, for which the call in experiment [1] was inactive. Moreover, the Potency in experiment [2] was 3.16 µM (active); in experiment [6], 2.28 µM (active); in experiment [7], 1.12 µM (active); in experiment [10], 3.16 µM (active); in experiment [12] it was 1.78 µM (active); in [16] it was 0.398 µM (active). Further, the Potency in experiment [17] was 2.82 µM (active); in [18], 1.61 µM (active). Besides, the Potency entry in experiment [3], in [4], in [5], in [8], in experiment [9] and in experiment [11] was “inactive” in each case. Besides, the Potency result in [13], in [14] and in experiment [15] was “inactive” each time.
On to `C[C@@H]1C[C@H]2[C@H]3C[C@@H](F)C4=CC(=O)C=C[C@]4(C)[C@@]3(Cl)[C@@H](O)C[C@@]2(C)[C@@H]1C(=O)COC(=O)C(C)(C)C`, for which, in experiment [1], the result was inactive. The activity, negative = inhibition is 0.272% in experiment [19] (setting [21]) and -10.2% in [19] (setting [22]). The Potency was 4.47 µM (active) in experiment [2]; 12 µM (active) in experiment [6]; 12.6 µM (active) in experiment [7]; 6.31 µM (active) in experiment [10]; 10.7 µM (active) in experiment [18]. Also, the Potency result in experiment [3], in experiment [4], in [5], in experiment [8], in experiment [9] and in experiment [11] was “inactive” each time. Further, the Potency result in [12], in experiment [14], in experiment [15] and in experiment [17] was “inactive” each time.
As for `CCC(Cl)CC(Cl)C(Cl)C(Cl)C(Cl)C(C)Cl` (stereo unspecified), the activation in experiment [20] is -4.22%.
`c1ccc2c(c1)ccc1ccccc12`: the activation in [20] is -2.75% and -0.0415%.
On the same count and under the same terms, next, `CCc1ccc(C(c2ccc(CC)cc2)C(Cl)Cl)cc1`: -10.8%.
With `C(=C/c1ccccc1)/CN1CCN(C(c2ccccc2)c2ccccc2)CC1`, the result in experiment [1] was inactive. Besides, in experiment [19] (at 12.8 µM (top of the series), parasite line A), the activity, negative = inhibition was 1.36%. Moreover, the Potency result in experiment [3], in experiment [4], in [5], in [8], in [9] and in experiment [11] was “inactive” each time. Also, the Potency entry in experiment [12], in [13], in experiment [14], in [15], in [16] and in [17] was “inactive” each time. For the same compound, the Potency was 7.94 µM (active) in [10] and 5.1 µM (active) in experiment [18].
With `Cc1c(C(=O)O)c(O)cc2c1C(=O)c1c(O)c([C@H]3O[C@H](CO)[C@@H](O)[C@H](O)[C@H]3O)c(O)c(O)c1C2=O`, in [1], the compound was called inactive. Also, the activity, negative = inhibition was 5.98% in experiment [19] (setting [21]) and 13.4% in experiment [19] (setting [22]). Also, the Potency entry in experiment [2], in experiment [3], in experiment [4], in experiment [5], in experiment [6] and in experiment [7] was “inactive” each time. Further, the Potency entry in experiment [8], in experiment [9], in experiment [10], in experiment [11], in [12] and in [13] was “inactive” throughout. In addition, the Potency entry in experiment [14], in experiment [15], in [16], in experiment [17] and in experiment [18] was “inactive” in each case.
As to `Nc1cc([N+](=O)[O-])ccc1O`, the activation in experiment [20] was -20.1%.

The record behind these values is PubChem BioAssay (NCATS).
